aSyn UTR act: Activators working through SNCA 5'UTR binding (MLPCN); alpha-synuclein 5'UTR reporter, activators screen; activity score, % (tested at 7.5 µM), hits read low; 7.1% of 300,000 active; in the data active means activity score below about -60%
* marks the source's active call; other numbers are inactive results. Only a sample is shown.

SMILES | aSyn UTR act
O=C(Nc1ccc2c(c1)OCCO2)c1cc2sccc2n1Cc1ccccc1 | -102.4*
Cc1csc2nc(NC(=O)c3ccccc3)sc(=O)c12 | -96.7*
COc1ccc(NC(=S)NNC(=O)c2cccs2)cc1 | -80.6*
COc1ccccc1C(=O)NNC(=O)c1ccc(Cl)cc1 | -70.3*
Cc1nnc(NC(=O)c2oc3ccccc3c2C)s1 | -83.4*
COc1ccc(CC(=O)NCc2ccc(-n3cccc3)cc2)cc1OC | 63.9
COc1ccc(C)c2sc(=NC(=O)c3ccccc3)n(C)c12 | -265.6*
O=C(/C=C/Nc1cccc(C(F)(F)F)c1)c1ccc(Oc2ncccn2)cc1 | -93.7*
COc1cc(C=O)ccc1OCCSc1ccc(Cl)cc1 | -86.6*
Cc1ccc(-c2nn3c(C)nnc3s2)cc1NC(=O)c1cccs1 | -64.1*
Cc1ccc(-c2cc(C(=O)Nc3cccnc3)[nH]n2)c(O)c1C | -201.6*
Cc1cc(C)c(OCC(=O)Nc2cc(C(=O)O)cc(C(=O)O)c2)cc1C | -129.4*
FC(F)(F)c1cccc(-c2nc(-c3ccncc3)no2)c1 | -191.0*
CC(C)C(=O)Nc1cccc(-c2cnc3ccccc3n2)c1 | -114.8*
Cc1ccc(C(=O)N2CCN3C(=O)c4ccccc4C23c2ccc(Cl)cc2)cc1 (stereo unspecified) | -68.6*
O=C(Nc1ccccc1F)c1coc(=O)c(Br)c1 | -62.0*
Cc1cc(C)cc(NC(=O)Nc2ccc(N3CCCCC3)cc2)c1 | -153.0*
O=C(NNC1=Nc2ccccc2SC1)c1ccc(Cl)cc1 | 96.2
CCN(CC)S(=O)(=O)c1cccc(-c2nc3n(n2)Cc2ccccc2-3)c1 | -86.2*
CC(=O)N1CCN(c2ccc(NC(=O)c3ccccc3)cc2)CC1 | -105.6*
CCn1nnc(NC(=O)c2sc3ccccc3c2Cl)n1 | -82.5*
S=C(Nc1ccccc1)c1nc2ccccc2s1 | -170.2*
CC(C)CC(=O)Nc1nnc(-c2ccco2)s1 | -151.4*
N#Cc1nc(-c2ccc(OCc3ccccc3Cl)cc2)oc1NCCCn1ccnc1 | -65.0*
CCOc1ccc(-c2csc(NC(=O)c3ccco3)n2)cc1 | -125.5*
SMILES | aSyn UTR act
Fc1cccc(Cl)c1Cn1nnc(-c2ccc3c(c2)OCO3)n1 | -96.9*
Cc1ccc(OCc2cc(C(=O)N3CCN(C4CCCCC4)CC3)no2)cc1C | -62.3*
CCN(CC)C(=O)c1ccc(COc2ccc(Cl)c(C)c2)o1 | -119.2*
CCOC(=O)c1c(C)[nH]c(N=Nc2cccc(OC)c2)c1C | -208.2*
Cc1nc2ccc(NC(=O)c3cncc(Br)c3)cc2s1 | -87.1*
O=C(NC(=S)Nc1cccc(F)c1)c1cccc([N+](=O)[O-])c1 | -109.1*
COc1cccc(/C=N/Nc2ccc([N+](=O)[O-])cc2)c1O | -149.7*
Clc1ccc(Sc2cnc3ccccc3n2)cc1 | -75.2*
Cc1cn(CCC(=O)Nc2ccc(N3CCOCC3)cc2)c2ccccc12 | -128.4*
O=C1/C(=C/c2ccccc2)CCC1C1CCCC1 (stereo unspecified) | -73.3*
COC(=O)c1c(NC(=O)CN2CCOCC2)sc2c1CCC(C)C2 (stereo unspecified) | -122.7*
COc1ccccc1N1CCN(C(=O)C2c3ccccc3Oc3ccccc32)CC1 | 80.9
O=[N+]([O-])c1ccc2c(c1)nc1n2CCN(c2ccccc2)C1 | -125.4*
Cc1c(C(=O)NCc2ccccn2)oc2ccc(Br)cc12 | -130.8*
COc1ccc(/C=C/C(=O)N2CCCc3ccccc32)cc1 | -93.0*
COc1ccc(-c2nc3ccc([N+](=O)[O-])cc3o2)cc1 | -192.1*
COc1cc2nc(N(C)C)nc(N)c2cc1OC | -78.1*
CCOc1ccc(-c2ccc(SC)nn2)cc1 | 75.6
CC(=O)Oc1ccc(-c2cc3ccccc3oc2=O)cc1 | -134.8*
CC(C)(C)c1ccc(-c2noc(-c3ccc4c(c3)CCO4)n2)cc1 | -156.8*
COc1cc(C=C(c2nc3ccccc3s2)c2nc3ccccc3s2)cc(OC)c1O | -98.0*
Oc1cc(NCc2cccnc2)ccc1-c1nc2ccccc2o1 | -100.0*
COc1ccccc1C(=O)Nc1nnc(SCC(=O)Nc2ccc3c(c2)oc2ccccc23)s1 | -152.1*
Clc1ccc(-n2ncc3c(NCc4ccc5c(c4)OCO5)ncnc32)cc1 | -81.0*
Cc1c(C(=O)Nc2ccccc2F)cnn1-c1ccccc1 | -162.7*
SMILES | aSyn UTR act
CCOC(=O)C1(CCc2ccccc2)CCN(C(=O)CCn2cncn2)CC1 | -99.0*
CCc1ccc(/C=C2\SC(=S)N(CCC(=O)Nc3cc(C)on3)C2=O)cc1 | 68.8
COc1ccc(C2=NN(CN3C(=O)C(=O)c4ccccc43)C(c3ccc(Br)cc3)C2)cc1 (stereo unspecified) | -114.5*
CC(NC(=O)CCc1nnc(Cc2cccc(C(F)(F)F)c2)o1)C1CC1 (stereo unspecified) | -77.1*
COc1ccc(NC(=O)c2cc3ccccc3o2)cc1OC | -149.7*
O=C(Nc1ccc2ccccc2n1)c1ccccc1Cl | -70.9*
CS(=O)(=O)Nc1ccc(OCc2ccccc2)cc1 | -167.9*
Fc1cc(F)c2nc(N3CCCCC3)sc2c1 | -98.2*
COc1ccc(O)c(/C=N/N2CCCCC2)c1 | -149.8*
c1ccc(C2=Nc3ccccc3SC2c2nc3ccccc3[nH]2)cc1 (stereo unspecified) | -249.8*
O=[N+]([O-])c1cccc(-c2cnc3ccccc3n2)c1 | -93.3*
CC(=O)NC(c1ccco1)c1ccc2cccnc2c1O (stereo unspecified) | 77.2
c1cncc(Nc2nc(-c3cccnc3)cs2)c1 | -71.6*
CCc1cc2c(=O)n(-c3ccc(Br)cc3)cnc2s1 | -160.3*
Cc1cccc(NC(=O)Nc2ccc3c(c2)CCC3)c1 | -115.7*
C/C(N)=C(/C#N)C(=O)CSc1ccccc1F | -115.0*
O=C(Nc1ccc(N2CCN(Cc3ccccc3)CC2)cc1)c1ccco1 | -86.0*
COc1cc(/C=C(/C(=O)c2cccs2)c2nc3ccccc3[nH]2)cc(OC)c1O | -224.4*
O=C1CC(c2ccccc2)Sc2nc3ccccc3n21 (stereo unspecified) | -195.8*
O=C(CSc1nnnn1-c1ccc(Cl)cc1)NC(=O)Nc1ccc2c(c1)OCCO2 | -183.8*
Cc1cc(-c2nnco2)c(C)n1-c1ccccc1 | -101.2*
Cn1c(O)c(/C=N/NC(=O)c2cc3ccccc3cc2O)c2ccccc21 | -83.5*
O=C(O)CCCN1C(=O)/C(=C\C(Cl)=C\c2ccccc2)SC1=S | -224.7*
CCC(=O)Nc1ccc2oc(-c3ccccc3Br)nc2c1 | -185.8*
C=CCn1cccc(C(=O)Nc2ccc(C)cc2)c1=O | -132.5*
SMILES | aSyn UTR act
O=C(CCc1nnc(CCCc2ccccc2)o1)NC(C1CC1)C1CC1 | -145.9*
COc1cccc(/C=N/N2CCN(c3ccccc3OC)CC2)c1 | -93.1*
O=c1cc(N2CCN(c3ccccc3Cl)CC2)[nH]c(=O)n1Cc1ccc(F)cc1 | -71.7*
O=c1c2cc(-c3ccccc3)sc2nc2n1N=C(c1ccccc1)CS2 | -142.1*
CN(CC(=O)Nc1ccccc1Cl)C(=O)COC(=O)c1nc(Cl)c(Cl)c(Cl)c1Cl | -128.5*
CC(C)N=C1NN=C(c2cccs2)CS1 | -99.9*
Cc1ccc(-c2csc(NC(=S)NC(=O)c3cc4ccccc4o3)n2)cc1 | -65.7*
COC(=O)Cc1[nH]n(-c2nc3ccccc3s2)c(=O)c1C(C)=Nc1ccc(C)cc1 | 97.5
Cc1c(C=O)c2cc(OCc3ccccc3)ccc2n1C | -75.8*
Cc1ccccc1S(=O)(=O)Oc1ccc2ccc(O)cc2c1 | -131.1*
C/C(CC(C)C)=N\NC(=O)Nc1ccccc1 | -69.3*
Cc1ccc(OCC(=O)O/N=C(\N)c2cccnc2)cc1 | -88.1*
COc1ccc(C(=O)N=c2sc3c(C)ccc(OC)c3n2C)cc1OC | -294.8*
Cc1ccc(Cn2cccc(-c3nc4ccccc4s3)c2=O)cc1 | -194.1*
